Our source for the inhibition values is PubChem BioAssay AID504863 (Sanford-Burnham Center for Chemical Genomics, 2011).

Each structure is given as a SMILES string. The list shows a part of the results. Values without a mark were called inactive.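 The calls were made as follows: active = inhibition averaging 50% or more, tested at 20 µM; inactive = the rest.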

The assay relates to diaphorase (Clostridium kluyveri). Description: C. kluyveri diaphorase inhibition, resazurin coupling – biochemical, fluorescence intensity, 30 µM NADPH, counter-screen for P. falciparum G6PD inhibitor project, confirmation (AID 504863).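 Also: 0% = DMSO with enzyme and 100% = DMSO wells lacking diaphorase.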 The settings on record: Diaphorase/resazurin coupled assay, resorufin fluorescence, at 20 µM, hits give high values.

As usually defined, the inhibition is how much of the control response was suppressed. `O=C1NC(=O)N(c2ccccc2)C(=O)/C1=C/c1ccc([N+](=O)[O-])s1`: the inhibition was 20.5%.
